Records with an inconclusive call do not appear. Activity calls are given as the source filed them. The calls were made as follows: active = hit-call score of the fitted dose curve at least 0.9, where 1 is the maximum; inconclusive = response in the unintended direction; inactive = score below 0.9.
How the values were obtained:
[1] = biological target: human RAR-related Orphan Receptor gamma (RORg), RORC (gene 6097) (UniProt P51449); test: ATG_RORg_TRANS: Attagene TRANS-FACTORIAL HepG2 Assay for human RAR-related Orphan Receptor gamma (RORg) (AID 2283011)
Chain of human RAR-related Orphan Receptor gamma (RORg), RORC (gene 6097) (P51449 whole entry, looked up, the tested form may be a part): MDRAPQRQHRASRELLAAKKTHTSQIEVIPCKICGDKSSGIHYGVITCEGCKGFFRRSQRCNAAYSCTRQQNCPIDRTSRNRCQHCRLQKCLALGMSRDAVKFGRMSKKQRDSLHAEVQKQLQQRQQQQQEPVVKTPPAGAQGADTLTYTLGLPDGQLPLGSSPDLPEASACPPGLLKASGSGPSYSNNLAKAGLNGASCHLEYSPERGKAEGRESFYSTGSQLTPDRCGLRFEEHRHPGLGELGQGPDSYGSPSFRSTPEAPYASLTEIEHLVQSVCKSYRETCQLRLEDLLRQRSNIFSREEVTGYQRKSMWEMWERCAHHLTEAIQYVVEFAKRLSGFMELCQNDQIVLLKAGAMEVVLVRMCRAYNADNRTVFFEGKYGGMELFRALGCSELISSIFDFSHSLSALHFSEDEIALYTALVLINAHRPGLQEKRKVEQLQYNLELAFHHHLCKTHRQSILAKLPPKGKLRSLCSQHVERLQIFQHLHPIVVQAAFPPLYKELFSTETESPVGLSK
How it was run: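 Transient MRTU transfection of HepG2 (TRANS format, exogenous NR-Gal4 chimera). 24 h dosing. Total RNA → oligo(dT) RT → PCR → 6-FAM labelling → HpaI cut → CE. Gain vs DMSO.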

[2] = biological target: human Thyroid Receptor alpha (THRa1), THRA (gene 7067) (UniProt P10827); test: ATG_THRa1_TRANS: Attagene TRANS-FACTORIAL HepG2 Assay for human Thyroid Receptor alpha (THRa1) (AID 2283014)
Chain of human Thyroid Receptor alpha (THRa1), THRA (gene 7067) (P10827 whole entry, looked up, the tested form may be a part): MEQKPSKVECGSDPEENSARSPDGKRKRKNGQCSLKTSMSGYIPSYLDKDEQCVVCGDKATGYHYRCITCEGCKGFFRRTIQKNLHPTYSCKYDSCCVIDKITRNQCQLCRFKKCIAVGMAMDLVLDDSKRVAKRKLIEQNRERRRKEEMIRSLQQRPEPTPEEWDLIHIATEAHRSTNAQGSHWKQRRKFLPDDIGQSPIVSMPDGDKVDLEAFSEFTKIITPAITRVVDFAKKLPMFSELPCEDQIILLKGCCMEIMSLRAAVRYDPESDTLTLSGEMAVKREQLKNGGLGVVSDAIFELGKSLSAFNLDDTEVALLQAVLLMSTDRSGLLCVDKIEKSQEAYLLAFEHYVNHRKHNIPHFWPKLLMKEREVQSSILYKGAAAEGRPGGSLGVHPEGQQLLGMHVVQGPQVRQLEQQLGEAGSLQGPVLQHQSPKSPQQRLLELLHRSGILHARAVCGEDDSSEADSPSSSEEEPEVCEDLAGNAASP
How it was run: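 Transient HepG2 transfection, NR-Gal4 chimera driving GAL4-UAS reporters; 24 h compound exposure; total RNA, oligo(dT) RT, PCR, fluorescent primer extension, capillary electrophoresis. Upward direction vs DMSO control.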

[3] = biological target: human Retinoid X Receptor beta (RXRb), RXRB (gene 6257) (UniProt P28702); test: ATG_RXRb_TRANS: Attagene TRANS-FACTORIAL HepG2 Assay for human Retinoid X Receptor beta (RXRb) (AID 2283013)
Chain of human Retinoid X Receptor beta (RXRb), RXRB (gene 6257) (P28702 whole entry, looked up): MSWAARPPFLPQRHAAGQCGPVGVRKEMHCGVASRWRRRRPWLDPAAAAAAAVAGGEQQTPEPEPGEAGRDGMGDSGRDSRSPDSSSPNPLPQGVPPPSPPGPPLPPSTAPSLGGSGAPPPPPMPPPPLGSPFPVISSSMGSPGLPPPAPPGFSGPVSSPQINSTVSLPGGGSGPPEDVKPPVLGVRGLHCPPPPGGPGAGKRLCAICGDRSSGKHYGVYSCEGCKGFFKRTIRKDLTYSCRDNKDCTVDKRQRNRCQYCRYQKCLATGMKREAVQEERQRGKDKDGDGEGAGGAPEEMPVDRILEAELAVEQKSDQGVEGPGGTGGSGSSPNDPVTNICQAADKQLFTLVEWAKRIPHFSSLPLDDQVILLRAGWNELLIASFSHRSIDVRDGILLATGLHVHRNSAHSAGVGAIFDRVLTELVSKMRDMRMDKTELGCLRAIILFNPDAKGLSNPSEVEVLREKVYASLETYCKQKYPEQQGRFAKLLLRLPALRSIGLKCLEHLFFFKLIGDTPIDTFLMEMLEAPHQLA
How it was run: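 Multiplexed TRANS reporter assay in HepG2; 24 h dosing; reporter mRNA by RT-PCR/CE fluorescence; gain-of-signal relative to DMSO.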

[4] = biological target: human Vitamin D Receptor (VDR), VDR (gene 7421) (UniProt P11473); test: ATG_VDR_TRANS: Attagene TRANS-FACTORIAL HepG2 Assay for human Vitamin D Receptor (VDR) (AID 2283022)
Chain of human Vitamin D Receptor (VDR), VDR (gene 7421) (P11473 whole entry, looked up, the tested form may be a part): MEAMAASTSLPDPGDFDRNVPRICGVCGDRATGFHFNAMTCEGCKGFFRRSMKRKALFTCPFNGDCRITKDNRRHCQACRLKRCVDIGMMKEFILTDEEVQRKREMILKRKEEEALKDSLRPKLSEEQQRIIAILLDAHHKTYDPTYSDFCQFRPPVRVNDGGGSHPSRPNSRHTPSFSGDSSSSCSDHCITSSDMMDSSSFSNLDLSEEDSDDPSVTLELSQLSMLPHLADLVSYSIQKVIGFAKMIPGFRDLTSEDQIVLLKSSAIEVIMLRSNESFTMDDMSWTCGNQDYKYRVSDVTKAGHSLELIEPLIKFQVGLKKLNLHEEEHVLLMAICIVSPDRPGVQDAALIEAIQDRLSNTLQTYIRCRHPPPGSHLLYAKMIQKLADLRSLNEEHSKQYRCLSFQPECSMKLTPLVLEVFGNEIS
How it was run: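 RT-PCR/capillary electrophoresis read-out of reporter mRNA induction in transiently transfected HepG2; 24 h dosing; chimeric NR-Gal4 (TRANS format); gain-of-signal fit against DMSO baseline.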

[5] = biological target: Retinoic acid receptor RXR-alpha (Homo sapiens) (UniProt P19793); test: ATG_RXRa_TRANS: Attagene TRANS-FACTORIAL HepG2 Assay for human Retinoid X Receptor alpha (RXRa) (AID 2283012)
Chain of Retinoic acid receptor RXR-alpha (Homo sapiens) (P19793 whole entry, looked up, the tested form may be a part): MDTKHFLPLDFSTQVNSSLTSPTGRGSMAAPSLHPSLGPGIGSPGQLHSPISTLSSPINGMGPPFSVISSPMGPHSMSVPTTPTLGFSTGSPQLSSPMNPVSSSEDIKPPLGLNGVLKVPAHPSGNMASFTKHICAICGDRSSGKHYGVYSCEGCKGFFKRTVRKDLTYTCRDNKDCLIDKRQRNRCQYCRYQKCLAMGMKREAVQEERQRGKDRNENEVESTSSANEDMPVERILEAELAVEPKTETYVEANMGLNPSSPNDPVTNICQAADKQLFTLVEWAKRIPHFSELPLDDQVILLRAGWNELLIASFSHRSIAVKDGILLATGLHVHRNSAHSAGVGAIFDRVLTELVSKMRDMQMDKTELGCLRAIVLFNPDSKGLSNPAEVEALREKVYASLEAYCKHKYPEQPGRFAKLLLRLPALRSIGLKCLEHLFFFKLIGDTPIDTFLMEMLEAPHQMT
How it was run: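 Cells (HepG2) carried transiently transfected GAL4-responsive reporter units. Following a 24 h chemical incubation, reporter mRNA induction was read via RT-PCR fragment analysis; DMSO served as negative control and baseline.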

## O=c1c(O)c(-c2ccc(O)cc2)oc2cc(O)cc(O)c12
[1]
  outcome: inactive
[2]
  outcome: inactive

## CCCC(=O)OC(C)(C)Cc1ccccc1
[1]
  outcome: inactive
[3]
  AC50: 63.9 µM (active)
[4]
  outcome: inactive

## CCCCCCOCCOCCO
[5]
  outcome: inactive

## O=C(Nc1ccc([N+](=O)[O-])cc1)Nc1ccc([N+](=O)[O-])cc1 (tested in a mixture with another compound)
[5]
  outcome: inactive
[3]
  outcome: inactive

## CCCCCCC(=O)c1ccccc1
[5]
  outcome: inactive

## CCOC(=O)CN
[5]
  outcome: inactive
[3]
  outcome: inactive

## CCCSc1ccc2nc(NC(=O)OC)[nH]c2c1
[5]
  outcome: inactive
[3]
  outcome: inactive

## CCOCCOCCOCC
[5]
  outcome: inactive

From PubChem BioAssay (EPA / NIEHS)
